Screens (PubChem BioAssay)
Most compounds without a hit are left out; they make up all but 9% or so of the library.
LMNA splice mod: changes lamin A minigene splicing in HeLa cells; 200,000 compounds, 0.01% hits; Potency, µM (highest dose often 46.1 µM), inactives show top-dose ratio change, negative = inhibition, usual class: inhibitors; HeLa LMNA splicing GFP/RFP minigene ratio, 48 h; active = well fitted inhibition curve with a large enough effect in the signal ratio, with a control signal flat, not every such curve was filed as active; inconclusive = small, poorly fitted or top-dose-only effect, or effect the other way, or a change in a side signal; the % refers to the signal ratio
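S3 HeLa stable clones carrying a lamin A-EGFP splicing minigene plus DsRed2 were seeded at 600 cells/well in Opti-MEM with 2% FBS, pin-dosed and incubated 48 h at 37°C. Acumen cytometry (488 nm) gave the GFP/RFP total-intensity ratio.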
Luc counter: Kinase-Glo luciferase inhibition (counter-screen). Kinase-Glo luciferase, ATP luminescence, 8 min. Q27757. 200,000 compounds, 0.28% hits. Potency, µM (highest dose often 38.3 µM), without a hit: at the top dose activity change, negative = inhibition, hits mostly inhibitors; also: nearly all actives have a fitted effect of over 60% in size
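Inhibition of Kinase-Glo luciferase light generation was assessed at 10 uM ATP in pH 7.2 imidazole buffer, with luminescence measured after eight minutes at ambient temperature.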
HPGD block: blocks human HPGD enzyme activity; P15428; purified HPGD, NADH fluorescence kinetic, PGE2 substrate; Potency, µM, for the others: top-dose activity change, negative = inhibition, hits mostly inhibitors; 150,000 compounds, 4.3% hits; AID 894; active = well fitted inhibition curve with a large enough effect, not every such curve was filed as active; inconclusive = small, poorly fitted or top-dose-only effect, or another doubt; inactive = no such curve, though single readings can be large or run the other way
Target sequence (P15428 whole entry, looked up): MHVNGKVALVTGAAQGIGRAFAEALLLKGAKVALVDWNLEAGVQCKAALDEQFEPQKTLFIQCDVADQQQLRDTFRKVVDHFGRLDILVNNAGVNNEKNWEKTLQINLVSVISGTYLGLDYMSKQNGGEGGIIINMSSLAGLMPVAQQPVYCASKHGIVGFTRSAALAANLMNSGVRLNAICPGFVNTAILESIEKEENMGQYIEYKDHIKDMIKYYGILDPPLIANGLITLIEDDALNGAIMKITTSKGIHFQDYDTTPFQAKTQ
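20 nM HPGD preincubated 15 min at room temperature with compound in 50 mM Tris-HCl pH 8, 0.01% Tween 20. Started with 1 mM NAD+ and 30 uM prostaglandin E2; NADH fluorescence (360/450 nm) read 5 times over 30-s intervals, last minus first.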
IMPase Li cell: membrane-permeable IMPase blocker, potentiated with lithium; CHO-M1 cells, IP1 TR-FRET (IP-One), carbachol + lithium; Potency, µM (highest dose often 59.4 µM), for the others: top-dose activity, negative = IMPase inhibition, most hits filed as inhibitors; 210,000 compounds, 0.35% hits; AID 1457;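 also: IP1 builds up when IMPase is blocked and the TR-FRET signal falls; plate controls were basal vehicle for no effect and high inhibitor control for full effect; nearly all actives have a fitted effect of over 50% in size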
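Steps: plate 2000 CHO-M1 cells per well and culture 16–30 h; add compound and lithium; incubate 30 min, 37C; add d2-IP1 tracer and Eu cryptate anti-IP1 antibody in lysis buffer; read after 10 min at room temperature.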
ALDH1A1 block: ALDH1A1 (human) enzyme inhibition. Purified ALDH1A1, NADH fluorescence, propionaldehyde substrate. Potency, µM (series often up to 75.3 µM), inactives show at the top dose activity, negative = inhibition, usual class: inhibitors. 220,000 compounds, 7.3% hits; active = well fitted inhibition curve with a large enough effect, not every such curve was filed as active; inconclusive = small, poorly fitted or top-dose-only effect, or another doubt; inactive = no such curve, though single readings can be large or run the other way;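 also: plate controls were no enzyme wells and a reference inhibitor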
Target sequence (P00352 whole entry, looked up): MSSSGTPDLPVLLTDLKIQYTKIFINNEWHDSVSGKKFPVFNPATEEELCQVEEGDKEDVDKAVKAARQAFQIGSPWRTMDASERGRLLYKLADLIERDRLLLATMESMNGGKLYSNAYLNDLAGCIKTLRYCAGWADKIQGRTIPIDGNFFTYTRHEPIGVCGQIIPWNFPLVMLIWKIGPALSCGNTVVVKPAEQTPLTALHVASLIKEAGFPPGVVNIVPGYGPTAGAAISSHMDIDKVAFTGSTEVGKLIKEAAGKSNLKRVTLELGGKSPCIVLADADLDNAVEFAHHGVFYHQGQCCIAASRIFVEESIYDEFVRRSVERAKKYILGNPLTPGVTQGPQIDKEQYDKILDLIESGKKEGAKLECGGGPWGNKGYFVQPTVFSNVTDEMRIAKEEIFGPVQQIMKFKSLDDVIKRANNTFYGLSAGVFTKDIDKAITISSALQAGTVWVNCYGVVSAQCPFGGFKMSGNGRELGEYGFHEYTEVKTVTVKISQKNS
* marks the source's active call; other numbers are inactive results; [ ] = another dose, or the depositor's remark. Unless noted, calls follow the shape of the dose curve; as a rule, active = well fitted curve in the direction sought with a large enough effect; inconclusive = small, poorly fitted or top-dose-only effect, or another doubt; inactive = no such curve, though single readings can be large; an effect the other way counts as inactive or inconclusive. Unless noted, % is scaled to controls: 0 for no effect and ±100 for the full control effect; potency is read from the fitted curve at half-maximal effect.

`COc1ccc(CNC(=O)Cn2c(=O)nc(-c3ccccc3)c3ccccc32)cc1OC` gave LMNA splice mod -17.5%[46 µM].
For CCOc1ccccc1N(C(=O)Nc1ccc(Cl)cc1)C1=NC(C)CS1 (stereo not drawn) the results were LMNA splice mod -11.9% and ALDH1A1 block -0.4%.
O=C(CSc1nc2[nH]ncc2c(=O)n1-c1ccccc1Br)NCc1ccco1 was read as LMNA splice mod 19.4%, Luc counter -0.7%, HPGD block -14.9%, IMPase Li cell 30.4%[38.3 µM] and ALDH1A1 block 12.6µM*.
Cc1cccc(NC(=O)CSc2nc(-c3ccccc3)cc(=O)[nH]2)c1C was read as LMNA splice mod -11.7%[46 µM].
`O=C(NNc1ccccc1[N+](=O)[O-])NC1CCCCC1` gave LMNA splice mod -15.7%[9.22 µM], Luc counter -1.0%, IMPase Li cell 5.3% and ALDH1A1 block 25.1µM*.
For Cc1cc(CSc2ccccc2)ccc1NC(=O)COc1ccccc1C the results were LMNA splice mod -7.3% and ALDH1A1 block 17.4%.
COc1ccc(S(=O)(=O)N(CCc2ccccc2)CC(=O)NCCCO)cc1 was read as LMNA splice mod 2.5%, Luc counter -4.4%, HPGD block -4.8%, IMPase Li cell 1.9%[38.3 µM] and ALDH1A1 block 8.91µM*.
`O=C(COC(=O)c1ccc2c(c1)S(=O)(=O)c1ccccc1C2=O)NC1CC1` gave LMNA splice mod 1.7%[46 µM], Luc counter 4.7%, IMPase Li cell 5.2% and ALDH1A1 block 14.1µM*.
C=CCNC(=O)c1ccc2nccnc2c1 was read as LMNA splice mod 0.2%, Luc counter 2.2%, HPGD block 15.8µM*, IMPase Li cell -5.5% and ALDH1A1 block -17.0%.
Screening COc1ccc(Cc2nnc(N)s2)cc1OC returned LMNA splice mod -7.3%, Luc counter 7.1%, HPGD block 31.6µM*, IMPase Li cell 3.7% and ALDH1A1 block 28.2µM*.
Screening O=c1c2ccccc2nc(SCCN2CCCCC2)n1CCc1ccccc1 returned LMNA splice mod -14.0%[46 µM], Luc counter 1.1%, IMPase Li cell 5.5% and ALDH1A1 block 5.9%.
For O=C(CN1C(=O)S/C(=C\C=C\c2ccccc2)C1=O)Nc1cccc(O)c1 the results were LMNA splice mod inconclusive, Luc counter -2.8%, HPGD block -23.0%, IMPase Li cell 13.6% and ALDH1A1 block 31.6µM*.
Screening Cc1ccccc1OCC(=O)NN1C(=O)C2C3C=CC(O3)C2C1=O (stereo not drawn) returned LMNA splice mod 6.3%[46 µM], Luc counter -1.1%, IMPase Li cell 9.5% and ALDH1A1 block 8.91µM*.
For O=C(Nc1cccc(F)c1)N1CC[C@@]2(CCCN(S(=O)(=O)c3ccccc3)C2)C1 the results were Luc counter -2.3%, HPGD block -5.4%, IMPase Li cell 0.5% and ALDH1A1 block -2.5%.
`CCN(CC)c1ccc(/C=C2/C(=O)c3ccc(C(=O)O)cc3C2=O)cc1` gave LMNA splice mod -11.4%, Luc counter -11.0%, HPGD block 11.2µM*, IMPase Li cell 5.2% and ALDH1A1 block 8.91µM*.
`CC(=O)c1ccc(NC(=O)COCc2cc(-c3ccc(F)cc3)on2)cc1` gave LMNA splice mod 11.0%[46 µM].
`O=C(CN(C(=O)c1cc2c(s1)CCC2)C1CCCC1)NCc1cccs1` gave LMNA splice mod 6.7%, Luc counter 10.5%, HPGD block -6.1%, IMPase Li cell -1.9%[38.3 µM] and ALDH1A1 block 15.8µM*.
Screening COC(=O)c1c(NC(=S)Nc2ccc(C(=O)N3CCOCC3)cc2)sc2c1CCC2 returned Luc counter -0.6%, IMPase Li cell inconclusive and ALDH1A1 block 3.55µM*.
Screening CCN(CC)CCCNC(=O)CN1N=C(c2ccccc2)CCC1=O returned LMNA splice mod -1.0%[46 µM].
Screening COC(=O)C/C=C\[C@@H](C)[C@@H](/C=N\OC[C@@H]1O[C@H](c2ccccc2)C=C[C@@H]1Oc1ccc(OC)cc1)NS(=O)(=O)c1ccc(C)cc1 returned ALDH1A1 block -0.3%[13.5 µM].
Screening CS/C(=N\S(=O)(=O)c1cccs1)NC(=O)CSc1nc2ccccc2s1 returned LMNA splice mod -7.1%, Luc counter -2.6%, HPGD block 25.1µM*, IMPase Li cell -9.5%[38.3 µM] and ALDH1A1 block 28.2µM*.
`COc1cccc(N2CCN(c3ncnc4onc(-c5ccc(Cl)cc5)c34)CC2)c1` gave LMNA splice mod 13.2%[46 µM].
Screening CCCN(CCC)C(=O)c1ccc2c(=O)n(Cc3ccco3)c(=S)[nH]c2c1 returned LMNA splice mod inconclusive, Luc counter 5.0%, IMPase Li cell 11.6% and ALDH1A1 block 25.1µM*.
For CCC(CC)c1nnc(NC(=O)c2ccc(N3CCCCC3)c([N+](=O)[O-])c2)s1 the results were LMNA splice mod 9.3%, Luc counter 0.9%, HPGD block -25.9%, IMPase Li cell 3.4% and ALDH1A1 block 0.794µM*.
For CCOC(=O)c1c(C)c(C(=O)Nc2ccc3c(c2)OCO3)c(C)n1C the results were LMNA splice mod -6.5%, Luc counter -2.7%, HPGD block -5.3%, IMPase Li cell -8.9%[38.3 µM] and ALDH1A1 block inconclusive.
Cc1ccc2nc(C(Cl)(Cl)Cl)nc(N/N=C/c3ccncc3)c2c1 was read as IMPase Li cell -3.1% and ALDH1A1 block -5.1%.
For CC1CCC(NC(=O)c2ccc(CNc3c(NC4CCCCC4)c(=O)c3=O)cc2)CC1 (stereo not drawn) the results were LMNA splice mod -0.7%, Luc counter -1.5%, HPGD block inconclusive, IMPase Li cell -0.6% and ALDH1A1 block inconclusive.
For CC(=O)c1ccc(OC(=O)CCc2nc3ccccc3s2)cc1 the results were LMNA splice mod -22.9%[46 µM], Luc counter -5.5%, IMPase Li cell 0.2% and ALDH1A1 block -2.2%.
Screening COCCCNC(=O)CN(CCc1ccccc1)S(=O)(=O)c1ccc(OC)cc1 returned Luc counter 4.6%, IMPase Li cell 1.7% and ALDH1A1 block inconclusive.
Screening Clc1ccc(OCc2nn3c(-c4ccco4)nnc3s2)cc1 returned LMNA splice mod inconclusive, Luc counter -2.0%, HPGD block inconclusive, IMPase Li cell 25.5%[38.3 µM] and ALDH1A1 block 22.4µM*.
For S=C(NCC1CCCO1)N1CCN(Cc2ccccc2)CC1 (stereo not drawn) the results were Luc counter 2.3%, IMPase Li cell -4.2% and ALDH1A1 block 25.1µM*.
Screening COc1ccc(N2CSC3=C(C#N)C(c4ccc(OC)c(OC)c4)CC(=O)N3C2)c(OC)c1 (stereo not drawn) returned LMNA splice mod 1.2%, Luc counter -3.5%, HPGD block 10µM*, IMPase Li cell -11.4%[38.3 µM] and ALDH1A1 block 11.2µM*.
Screening CC1=C/C(=C/N(C)c2ccccc2)C(=O)S1 returned LMNA splice mod -0.3%, Luc counter -0.9%, HPGD block 31.6µM*, IMPase Li cell 0.0%[38.3 µM] and ALDH1A1 block 20µM*.
